# Active and inactive are the calls of the source. Rule for the calls: active = hit-call score of the fitted dose curve at least 0.9, where 1 is the maximum; inactive = score below 0.9.
# Key:
# [1] = read-out: Forkhead box O1 (FOXO1), FOXO1 (gene 2308); assay: LTEA_HepaRG_FOXO1: Life Technologies and Expression Analysis (LTEA) Assay for Forkhead box O1 (FOXO1) using HepaRG (AID 2283456); settings: mRNA level, 48 h; actives raise or lower the signal
# In short: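 Using one lot of HepaRG hepatic cells kept in 0.5% DMSO, the team applied test chemicals in duplicate, half-log dilutions from 100 uM, for 48 h. Expression, normalised to ACTB/GAPDH/POLR2A, was compared with vehicle in either direction.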
# [2] = read-out: growth arrest and DNA damage 45 (GADD45A), GADD45A (gene 1647); assay: LTEA_HepaRG_GADD45A: Life Technologies and Expression Analysis (LTEA) Assay for growth arrest and DNA damage 45 (GADD45A) using HepaRG (AID 2283458); settings: mRNA level, 48 h; actives raise or lower the signal
# In short: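 GADD45A expression was measured by TaqMan qRT-PCR against three housekeeping genes (ACTB, GAPDH, POLR2A) after 48 h treatment of HepaRG cells. Eight-point half-log series up to 100 uM in 0.5% DMSO, run in duplicate.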
# [3] = read-out: Forkhead box O3 (FOXO3), FOXO3 (gene 2309); assay: LTEA_HepaRG_FOXO3: Life Technologies and Expression Analysis (LTEA) Assay for Forkhead box O3 (FOXO3) using HepaRG (AID 2283459); settings: mRNA level, 48 h; actives raise or lower the signal
# In short: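 Gene-expression endpoint: FOXO3 transcript level by qRT-PCR in HepaRG cultures treated 48 h with chemicals up to 100 uM (half-log, 0.5% DMSO vehicle).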
# [4] = read-out: ABC Transporter (ABCB1), ABCB1 (gene 5243); assay: LTEA_HepaRG_ABCB1: Life Technologies and Expression Analysis (LTEA) Assay for ABC Transporter (ABCB1) using HepaRG (AID 2283460); settings: mRNA level, 48 h; actives raise or lower the signal
# In short: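 Human liver HepaRG line treated 48 h with up to 100 uM compound (eight half-log points, 0.5% DMSO); ABCB1 mRNA change fitted bidirectionally against DMSO controls.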
# [5] = read-out: growth arrest and DNA damage 45 (GADD45B), GADD45B (gene 4616); assay: LTEA_HepaRG_GADD45B: Life Technologies and Expression Analysis (LTEA) Assay for growth arrest and DNA damage 45 (GADD45B) using HepaRG (AID 2283461); settings: mRNA level, 48 h; actives raise or lower the signal
# In short: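 HepaRG, ~100,000 cells/well, 48 h plating; serum-free induction medium; cpd 100 uM top, half-log x8, 0.5% DMSO, duplicate, 48 h; lysis in RLT, RNA isolation, qRT-PCR; norm ACTB/GAPDH/POLR2A; bidirectional fit vs DMSO.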
# [6] = read-out: ABC Transporter (ABCC3), ABCC3 (gene 8714); assay: LTEA_HepaRG_ABCC3: Life Technologies and Expression Analysis (LTEA) Assay for ABC Transporter (ABCC3) using HepaRG (AID 2283462); settings: mRNA level, 48 h; actives raise or lower the signal
# In short: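 Human HepaRG, 48 h dosing, 8-pt half-log series from 100 uM, 0.5% DMSO vehicle, duplicates. ABCC3 mRNA by TaqMan qRT-PCR, housekeeping-normalized; bidirectional curve fit vs DMSO.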
# [7] = read-out: ABC Transporter (ABCB11), ABCB11 (gene 8647); assay: LTEA_HepaRG_ABCB11: Life Technologies and Expression Analysis (LTEA) Assay for ABC Transporter (ABCB11) using HepaRG (AID 2283463); settings: mRNA level, 48 h; actives raise or lower the signal
# In short: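 Using HepaRG cultures held in 0.5% DMSO, chemicals were tested at half-log dilutions from 100 uM for 48 h. Induction or suppression of ABCB11 mRNA, normalized to ACTB, GAPDH and POLR2A, was fitted bidirectionally against vehicle.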
# [8] = read-out: ABC Transporter (ABCC2), ABCC2 (gene 1244); assay: LTEA_HepaRG_ABCC2: Life Technologies and Expression Analysis (LTEA) Assay for ABC Transporter (ABCC2) using HepaRG (AID 2283464); settings: mRNA level, 48 h; actives raise or lower the signal
# In short: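 HepaRG, 48 h post-plating; serum-free induction medium; cpd 8-pt, 100 uM top, half-log, 0.5% DMSO, duplicate, 48 h. Readout: ABCC2 mRNA by qRT-PCR, norm. ACTB/GAPDH/POLR2A. Bidirectional fit vs DMSO baseline.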
# [9] = read-out: Broad substrate specificity ATP-binding cassette transporter ABCG2 (Homo sapiens) (UniProt Q9UNQ0); assay: LTEA_HepaRG_ABCG2: Life Technologies and Expression Analysis (LTEA) Assay for ABC Transporter (ABCG2) using HepaRG (AID 2283465); settings: mRNA level, 48 h; actives raise or lower the signal
# In short: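 Gene expression of ABCG2 in HepaRG liver cells is quantified by qRT-PCR following 48 h exposure across an eight-point series topping at 100 uM. Values come from bidirectional fitting relative to DMSO vehicle.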
# [10] = read-out: ATP-citrate lyase (ACLY), ACLY (gene 47); assay: LTEA_HepaRG_ACLY: Life Technologies and Expression Analysis (LTEA) Assay for ATP-citrate lyase (ACLY) using HepaRG (AID 2283466); settings: mRNA level, 48 h; actives raise or lower the signal
# In short: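 ACLY expression changes in human HepaRG liver cells are quantified by qRT-PCR after 48 h exposure to test chemicals (maximum 100 uM, half-log steps). Values are fitted in both directions relative to 0.5% DMSO vehicle.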
# [11] = read-out: Peroxisomal acyl-coenzyme A oxidase 1 (ACOX1) gene, ACOX1 (gene 51); assay: LTEA_HepaRG_ACOX1: Life Technologies and Expression Analysis (LTEA) Assay for Peroxisomal acyl-coenzyme A oxidase 1 (ACOX1) gene using HepaRG (AID 2283467); settings: mRNA level, 48 h; actives raise or lower the signal
# In short: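 Human HepaRG hepatic cultures, 48 h treatment with test chemicals up to 100 uM. ACOX1 expression read by qRT-PCR relative to 0.5% DMSO vehicle.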
# [12] = read-out: Alkaline Phosphatase, Placental (ALPP) gene, ALPP (gene 250); assay: LTEA_HepaRG_ALPP: Life Technologies and Expression Analysis (LTEA) Assay for Alkaline Phosphatase, Placental (ALPP) gene using HepaRG (AID 2283468); settings: mRNA level, 48 h; actives raise or lower the signal;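 for AC50: differentiated human HepaRG liver cells in serum-free induction medium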
# In short: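 HepaRG, 48 h plating then 48 h dosing, serum-free induction medium, 0.5% DMSO. 8 conc, half-log, max 100 uM, duplicates. Endpoint: ALPP transcript by qRT-PCR, housekeeping-normalized; gain or loss fitted vs DMSO.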
# [13] = read-out: Bcl-2 (BAD) gene, BAD (gene 572); assay: LTEA_HepaRG_BAD: Life Technologies and Expression Analysis (LTEA) Assay for Bcl-2 (BAD) gene using HepaRG (AID 2283469); settings: mRNA level, 48 h; actives raise or lower the signal
# In short: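 Activity values reflect up- or down-regulation of BAD mRNA in human HepaRG hepatic cells treated 48 h in serum-free medium, with eight-point half-log dosing capped at 100 uM and 0.5% DMSO vehicle.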
# [14] = read-out: Bcl-2 (BAX) gene, BAX (gene 581); assay: LTEA_HepaRG_BAX: Life Technologies and Expression Analysis (LTEA) Assay for Bcl-2 (BAX) gene using HepaRG (AID 2283470); settings: mRNA level, 48 h; actives raise or lower the signal
# In short: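 Gene expression measured by Fluidigm qRT-PCR with three housekeeping genes for normalisation. HepaRG cells, plated 48 h beforehand, treated 48 h at up to 100 uM (8-point, half-log) in 0.5% DMSO. Bidirectional fitting versus DMSO.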
# [15] = read-out: adenosine kinase (ADK) gene, ADK (gene 132); assay: LTEA_HepaRG_ADK: Life Technologies and Expression Analysis (LTEA) Assay for adenosine kinase (ADK) gene using HepaRG (AID 2283471); settings: mRNA level, 48 h; actives raise or lower the signal
# In short: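 Following 48 h exposure of HepaRG cells in 0.5% DMSO (top concentration 100 uM, duplicate wells), ADK mRNA induction or suppression was measured by qRT-PCR, normalised to ACTB/GAPDH/POLR2A, and fitted bidirectionally relative to vehicle.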
# [16] = read-out: Alpha-fetoprotein (AFP) gene, AFP (gene 174); assay: LTEA_HepaRG_AFP: Life Technologies and Expression Analysis (LTEA) Assay for Alpha-fetoprotein (AFP) gene using HepaRG (AID 2283472); settings: mRNA level, 48 h; actives raise or lower the signal
# In short: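 AFP transcript measured by TaqMan qRT-PCR with three housekeeping genes for normalization, after 48 h chemical treatment of HepaRG cells (top 100 uM, half-log steps, 0.5% DMSO). Gain or loss fitted against vehicle.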
# BCL2L11 (gene 10018) = assay: LTEA_HepaRG_BCL2L11: Life Technologies and Expression Analysis (LTEA) Assay for Bcl-2 (BCL2L11) gene using HepaRG (AID 2283473); settings: mRNA level, 48 h; actives raise or lower the signal
# In short: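 Read-out is BCL2L11 transcript level by qRT-PCR, normalized to three housekeeping genes and fitted bidirectionally against 0.5% DMSO vehicle. HepaRG cells received chemicals for 48 h in serum-free induction medium, 100 uM down in half-log dilutions.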
# [17] = read-out: Apolipoprotein A-V (APOA5) gene, APOA5 (gene 116519); assay: LTEA_HepaRG_APOA5: Life Technologies and Expression Analysis (LTEA) Assay for Apolipoprotein A-V (APOA5) gene using HepaRG (AID 2283474); settings: mRNA level, 48 h; actives raise or lower the signal
# In short: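 Readout is APOA5 transcript level by qRT-PCR on Fluidigm dynamic arrays, normalized to three housekeeping genes. HepaRG cultures received chemicals for 48 h at up to 100 uM (half-log steps, 0.5% DMSO), with gain or loss scored relative to DMSO.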
# [18] = read-out: Apoptosis regulator Bcl-2 (Homo sapiens) (UniProt P10415); assay: LTEA_HepaRG_BCL2: Life Technologies and Expression Analysis (LTEA) Assay for Bcl-2 gene using HepaRG (AID 2283475); settings: mRNA level, 48 h; actives raise or lower the signal
# In short: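 qRT-PCR of BCL2 transcript, normalized to three housekeeping genes (ACTB, GAPDH, POLR2A), after 48 h chemical exposure of HepaRG cells; concentrations top 100 uM with half-log dilutions, 0.5% DMSO vehicle, duplicates; changes up or down fitted relative to vehicle.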
# [19] = CEETOX_H295R_TESTO: CeeTox H295R High-throughput Steroidogenesis Assay for Testosterone (TESTO) (AID 2283457); settings: actives raise or lower the signal
# In short: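 H295R, passage ≤10, 48 h dosing; media extracted with MTBE → HPLC-MS/MS for testosterone; 7-pt standard curve sets LLOQ/ULOQ; bidirectional fit vs DMSO; MTT viability same wells.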
# Chain of Broad substrate specificity ATP-binding cassette transporter ABCG2 (Homo sapiens) (Q9UNQ0 whole entry, looked up): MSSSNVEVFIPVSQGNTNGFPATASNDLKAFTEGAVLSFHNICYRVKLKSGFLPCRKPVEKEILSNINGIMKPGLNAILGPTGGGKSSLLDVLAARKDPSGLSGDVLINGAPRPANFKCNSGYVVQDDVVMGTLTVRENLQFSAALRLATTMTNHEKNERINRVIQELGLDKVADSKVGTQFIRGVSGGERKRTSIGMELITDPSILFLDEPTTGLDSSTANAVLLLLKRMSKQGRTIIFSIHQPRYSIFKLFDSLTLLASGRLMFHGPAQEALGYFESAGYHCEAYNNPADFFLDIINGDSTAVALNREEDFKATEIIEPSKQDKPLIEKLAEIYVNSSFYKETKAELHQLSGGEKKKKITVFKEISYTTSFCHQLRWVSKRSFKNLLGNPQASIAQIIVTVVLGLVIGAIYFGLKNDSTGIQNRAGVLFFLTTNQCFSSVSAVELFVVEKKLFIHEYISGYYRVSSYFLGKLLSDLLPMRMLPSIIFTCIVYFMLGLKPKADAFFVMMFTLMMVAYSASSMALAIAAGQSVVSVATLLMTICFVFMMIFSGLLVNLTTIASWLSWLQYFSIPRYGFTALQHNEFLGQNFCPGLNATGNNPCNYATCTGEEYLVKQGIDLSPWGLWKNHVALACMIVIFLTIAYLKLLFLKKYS
# Chain of Apoptosis regulator Bcl-2 (Homo sapiens) (P10415 whole entry, looked up): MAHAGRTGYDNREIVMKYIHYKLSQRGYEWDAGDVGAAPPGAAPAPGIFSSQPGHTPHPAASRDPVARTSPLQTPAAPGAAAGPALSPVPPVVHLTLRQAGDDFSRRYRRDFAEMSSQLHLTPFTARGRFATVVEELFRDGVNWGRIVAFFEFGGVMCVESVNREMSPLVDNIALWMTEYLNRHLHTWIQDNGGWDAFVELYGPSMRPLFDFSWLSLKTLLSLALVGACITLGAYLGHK
smiles,measurement,setting,value
O=C(O)COc1nc(Cl)c(Cl)cc1Cl,outcome,[1],inactive
same,outcome,[2],inactive
same,outcome,[3],inactive
same,outcome,[4],inactive
same,outcome,[5],inactive
same,outcome,[6],inactive
same,AC50,[7],23.2 µM (active)
same,outcome,[8],inactive
same,outcome,[9],inactive
same,outcome,[10],inactive
same,outcome,[11],inactive
same,outcome,[12],inactive
same,outcome,[13],inactive
same,outcome,[14],inactive
same,outcome,[15],inactive
same,outcome,[16],inactive
same,outcome,BCL2L11 (gene 10018),inactive
same,outcome,[17],inactive
same,outcome,[18],inactive
N#CC(CCc1ccc(Cl)cc1)(Cn1cncn1)c1ccccc1 (configuration not stated),AC50,[1],77.8 µM (active)
same,outcome,[19],inactive
same,AC50,[2],74.7 µM (active)
same,outcome,[3],inactive
same,outcome,[4],inactive
same,outcome,[5],inactive
same,AC50,[6],12.5 µM (active)
same,AC50,[7],72.3 µM (active)
same,AC50,[8],50 µM (active)
same,AC50,[9],50 µM (active)
same,AC50,[10],12.9 µM (active)
same,AC50,[11],34.3 µM (active)
same,AC50,[12],21.9 µM (active)
same,outcome,[13],inactive
same,AC50,[14],68 µM (active)
same,outcome,[15],inactive
same,AC50,[16],15.8 µM (active)
same,outcome,BCL2L11 (gene 10018),inactive
same,AC50,[17],50 µM (active)
same,AC50,[18],66.7 µM (active)
CCON=C(CC)C1=C(O)CC(c2c(C)cc(C)cc2C)CC1=O (configuration not stated),outcome,[1],inactive
same,outcome,[19],inactive
same,outcome,[2],inactive
same,outcome,[3],inactive
same,AC50,[4],50 µM (active)
same,outcome,[5],inactive
same,outcome,[6],inactive
same,outcome,[7],inactive
same,AC50,[8],50 µM (active)
same,outcome,[10],inactive
same,outcome,[11],inactive
same,outcome,[12],inactive
same,outcome,[13],inactive
same,outcome,[14],inactive
same,outcome,[15],inactive
same,outcome,[16],inactive
same,outcome,BCL2L11 (gene 10018),inactive
same,outcome,[17],inactive
same,outcome,[18],inactive
CC(C)Oc1cc(-n2nc(C(C)(C)C)oc2=O)c(Cl)cc1Cl,outcome,[1],inactive
same,outcome,[19],inactive
same,outcome,[2],inactive
same,outcome,[3],inactive
same,AC50,[4],1.25 µM (active)
same,AC50,[5],4.73 µM (active)
same,outcome,[6],inactive
same,AC50,[7],58.8 µM (active)
same,AC50,[8],2.52 µM (active)
same,AC50,[9],26 µM (active)
same,AC50,[10],77.4 µM (active)
same,AC50,[11],19.8 µM (active)
same,AC50,[12],69.8 µM (active)
same,outcome,[13],inactive
same,outcome,[14],inactive
same,outcome,[15],inactive
same,AC50,[16],47.2 µM (active)
same,outcome,BCL2L11 (gene 10018),inactive
same,AC50,[17],32.4 µM (active)
same,AC50,[18],81.1 µM (active)
C=CCC1=C(C)[C@@H](OC(=O)[C@@H]2[C@@H](C=C(C)C)C2(C)C)CC1=O,outcome,[1],inactive
same,outcome,[2],inactive
same,outcome,[3],inactive
same,AC50,[4],0.086 µM (active)
same,outcome,[5],inactive
same,AC50,[6],74.2 µM (active)
same,AC50,[7],50 µM (active)
same,outcome,[8],inactive
same,outcome,[9],inactive
same,outcome,[10],inactive
same,outcome,[11],inactive
same,AC50,[12],81.2 µM (active)
same,outcome,[13],inactive
same,outcome,[14],inactive
same,outcome,[15],inactive
same,AC50,[16],50 µM (active)
same,outcome,BCL2L11 (gene 10018),inactive
same,outcome,[17],inactive
same,outcome,[18],inactive
